Active and inactive are the calls of the source.
What was measured:
[1] = compounds binding Alexa647 anti-His antibody – biochemical, small-molecule microarray, 635 nm fluorescence, artefact control for SMM control protein annotation, primary screen (AID 1128); settings: higher = more signal;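 note: score merges feature fluorescence with signal-to-noise for each printed compound spot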
[2] = system: Human papillomavirus type 1a E7 protein (residues 1-88); test: HPV1a E7 small-molecule binders, primary screen, biochemical, small-molecule microarray, residues 1-88, 635 nm (AID 1129); settings: small-molecule microarray binding, fluorescence 635 nm; higher = more signal
[3] = target: Focal adhesion kinase 1 (Homo sapiens) (UniProt Q05397); test: PTK2 protein binding on printed compound slides – biochemical, small-molecule microarray, 635/667 nm fluorescence, BSA, DTT, primary screen (AID 1130); settings: 635 nm fluorescence, higher = more signal;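 note: composite of spot emission at 667 nm and signal to noise over triplicate slides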
[4] = system: Fibrinogen (Alexa647-labelled); test: Alexa647-fibrinogen binding to printed small molecules – biochemical, small-molecule microarray, 635/667 nm fluorescence, artefact control for SMM control-protein annotation, profiling panel (AID 1131); settings: fibrinogen-A647 binding fluorescence, higher = more signal;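 note: z-score merges 667 nm fluorescence with per-spot signal-to-noise over triplicate slides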
[5] = target: Follistatin (Homo sapiens) (UniProt P19883); test: FST protein binding to printed compounds – biochemical, small-molecule microarray, 635/667 nm fluorescence, primary screen (AID 1132); settings: 635 nm fluorescence, higher = more signal
[6] = target: Fibroblast growth factor 2 (Homo sapiens) (UniProt P09038); test: basic fibroblast growth factor binding to printed compounds – biochemical, small-molecule microarray, 635/667 nm fluorescence, primary screen (AID 1133); settings: FGF2, fluorescence 635/667, higher = more signal
[7] = JC-1 mitochondrial potential readout, lung cancer cells – cell-based, A549, JC-1 fluorescence, basal, 24 h, 100 nL, profiling panel (AID 1138); settings: higher = more signal;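 note: A549 lung adenocarcinoma cells under basal conditions with no added stimulus; test concentration not given here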
Lefty1 = Lefty1 protein binding to printed compounds – biochemical, small-molecule microarray, 635/667 nm fluorescence, primary screen (AID 1139); settings: fluorescence 635/667, higher = more signal
[8] = system: wheat germ agglutinin (Triticum aestivum), Alexa647-labelled; test: Alexa647-WGA lectin binding to printed small molecules – biochemical, small-molecule microarray, 635/667 nm fluorescence, artefact control for SMM control-protein annotation, profiling panel (AID 1140); settings: WGA-A647 binding, 635 nm fluorescence, higher = more signal;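 note: score merges 667 nm feature emission with signal to noise over triplicate slides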
[9] = target: Luciferin 4-monooxygenase (Photinus pyralis) (UniProt P08659); test: inhibition of purified Photinus pyralis luciferase – biochemical, luminescence, purified enzyme, 2006 set, primary screen (AID 1141); settings: purified firefly luciferase, SteadyGlo luminescence, 30 min; higher = more signal, called active from +8 up or from −8 down;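 note: cell-free assay with purified firefly luciferase at 100 ng per well in PBS; test concentration not given here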
Chain of Luciferin 4-monooxygenase (Photinus pyralis) (P08659 whole entry, looked up): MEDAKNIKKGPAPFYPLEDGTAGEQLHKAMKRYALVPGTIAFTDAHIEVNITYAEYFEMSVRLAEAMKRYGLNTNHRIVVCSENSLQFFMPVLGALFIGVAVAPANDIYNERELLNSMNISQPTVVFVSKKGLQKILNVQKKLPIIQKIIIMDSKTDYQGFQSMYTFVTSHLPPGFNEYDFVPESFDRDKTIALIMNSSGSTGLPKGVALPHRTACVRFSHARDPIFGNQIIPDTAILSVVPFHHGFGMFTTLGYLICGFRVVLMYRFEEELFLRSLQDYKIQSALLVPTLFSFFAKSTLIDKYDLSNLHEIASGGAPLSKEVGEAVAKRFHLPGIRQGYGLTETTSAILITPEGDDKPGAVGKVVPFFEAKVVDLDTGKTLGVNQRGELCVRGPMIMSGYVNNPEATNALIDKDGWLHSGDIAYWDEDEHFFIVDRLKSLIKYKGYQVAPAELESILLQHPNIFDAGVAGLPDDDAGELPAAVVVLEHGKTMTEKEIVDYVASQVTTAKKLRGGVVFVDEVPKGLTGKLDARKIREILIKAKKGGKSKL

Chain of Follistatin (Homo sapiens) (P19883 whole entry, looked up): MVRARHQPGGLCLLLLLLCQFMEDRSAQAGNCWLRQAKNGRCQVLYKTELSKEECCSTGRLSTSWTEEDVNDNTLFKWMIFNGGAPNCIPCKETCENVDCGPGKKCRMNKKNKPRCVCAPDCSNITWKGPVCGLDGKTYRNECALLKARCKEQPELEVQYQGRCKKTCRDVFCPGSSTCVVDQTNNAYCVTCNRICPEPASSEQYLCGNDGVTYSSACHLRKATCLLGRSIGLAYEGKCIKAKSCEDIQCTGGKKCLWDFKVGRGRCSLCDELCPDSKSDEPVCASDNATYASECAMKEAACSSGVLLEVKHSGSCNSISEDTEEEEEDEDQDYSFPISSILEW
Chain of Focal adhesion kinase 1 (Homo sapiens) (Q05397 whole entry, looked up): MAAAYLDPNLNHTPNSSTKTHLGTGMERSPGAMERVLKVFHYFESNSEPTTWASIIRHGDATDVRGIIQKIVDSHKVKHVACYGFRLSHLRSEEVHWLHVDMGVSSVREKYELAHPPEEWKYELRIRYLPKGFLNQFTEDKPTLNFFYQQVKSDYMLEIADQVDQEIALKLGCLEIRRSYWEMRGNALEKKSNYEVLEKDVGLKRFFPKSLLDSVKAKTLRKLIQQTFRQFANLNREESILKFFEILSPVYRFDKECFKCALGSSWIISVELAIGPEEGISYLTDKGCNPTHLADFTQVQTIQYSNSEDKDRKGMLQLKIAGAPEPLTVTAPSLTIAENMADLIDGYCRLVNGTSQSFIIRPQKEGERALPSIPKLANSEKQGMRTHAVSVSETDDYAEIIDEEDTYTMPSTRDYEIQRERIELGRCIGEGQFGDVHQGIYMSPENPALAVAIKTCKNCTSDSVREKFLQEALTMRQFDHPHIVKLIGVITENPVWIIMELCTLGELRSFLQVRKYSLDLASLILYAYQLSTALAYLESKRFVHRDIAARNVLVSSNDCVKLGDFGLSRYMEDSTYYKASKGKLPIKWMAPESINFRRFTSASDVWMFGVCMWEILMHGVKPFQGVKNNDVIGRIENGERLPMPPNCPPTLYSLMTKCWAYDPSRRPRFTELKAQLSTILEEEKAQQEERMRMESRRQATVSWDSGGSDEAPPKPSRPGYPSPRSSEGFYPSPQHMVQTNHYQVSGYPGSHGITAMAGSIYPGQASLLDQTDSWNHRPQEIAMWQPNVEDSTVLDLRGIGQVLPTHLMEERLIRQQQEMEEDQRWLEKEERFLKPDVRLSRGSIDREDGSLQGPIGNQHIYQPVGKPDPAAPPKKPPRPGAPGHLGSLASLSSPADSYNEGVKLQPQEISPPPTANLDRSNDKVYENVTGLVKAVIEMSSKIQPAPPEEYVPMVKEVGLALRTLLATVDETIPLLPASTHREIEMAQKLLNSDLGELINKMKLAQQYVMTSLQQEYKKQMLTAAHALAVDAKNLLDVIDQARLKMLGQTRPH
Chain of Fibroblast growth factor 2 (Homo sapiens) (P09038 whole entry, looked up): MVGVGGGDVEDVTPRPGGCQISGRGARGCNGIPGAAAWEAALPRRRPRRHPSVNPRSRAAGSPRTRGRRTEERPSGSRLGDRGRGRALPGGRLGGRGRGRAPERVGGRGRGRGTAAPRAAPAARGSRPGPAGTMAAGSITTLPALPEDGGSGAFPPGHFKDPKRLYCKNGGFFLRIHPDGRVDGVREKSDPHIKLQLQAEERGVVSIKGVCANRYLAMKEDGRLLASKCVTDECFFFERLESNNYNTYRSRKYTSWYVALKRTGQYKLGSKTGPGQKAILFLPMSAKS

| SMILES | composite z-score [1] | composite z-score [2] | composite z-score [3] | composite z-score [4] | composite z-score [5] | composite z-score [6] | z-score [7] | composite z-score (Lefty1) | composite z-score [8] | z-score [9] |
| --- | --- | --- | --- | --- | --- | --- | --- | --- | --- | --- |
| C=CC[C@]1(C(N)=O)N=C(c2ccc(OCCCO)cc2)O[C@H]1c1ccccc1 | 1.3 | 1.08 | 0.784 | 0.691 | 0.482 | 0.17 | -0.852 | -0.664 | 0.417 | 0.004 (inactive) |
| COC(=O)[C@@]1(Cc2ccc(OC)cc2)[C@H]2c3cc(C(=O)N4CCCC4)n(CCSCCO)c3C[C@H]2CN1C(=O)c1ccccc1 | 2.01 | 1.29 | 0.529 | 0.787 | -0.0598 | -0.254 | 0.572 | -0.731 | 1.39 | 0.644 (inactive) |
| COc1cc(CO)cc(I)c1O[C@H]1C=C(C(=O)NCCO)C[C@@H](NC[C@@H]2CCCO2)[C@@H]1O | 0.296 | 0.63 | 0.106 | 0.346 | 0.323 | 0.599 | 0.452 | 0.831 | 0.483 | 0.758 (inactive) |
| COc1ccc([C@H]2OC[C@@H]3CCC(=O)N32)cc1 | 0.822 | 1.02 | 0.0902 | 0.362 | 0.886 | 0.031 | 0.779 | 1.36 | 0.329 | -0.699 (inactive) |
| COc1ccc([Si](C)(C)[C@@H]2[C@@H](CCn3cc([C@H](O)c4ccccc4)nn3)O[C@]3(C(=O)N(Cc4cccc(N5CCC5=O)c4)c4ccccc43)[C@H]2C)cc1 | 0.963 | 0.227 | -0.285 | 0.119 | 1.15 | 1.06 | 2.21 | 0.0197 | 0.187 | 0.258 (inactive) |
| C=CCNC(=O)[C@@H]1[C@H]2C(=O)O[C@H](c3ccccc3)[C@H](c3ccccc3)N2[C@H](c2ccc(OCCO)cc2)[C@@]12C(=O)N(C(=O)OCCOC)c1ccc(C#CCC(C(=O)OC)C(=O)OC)cc12 | 1.67 | 1.16 | 1.31 | 0.603 | 1.24 | 1.48 | -1.18 | 0.991 | 1.05 | -0.262 (inactive) |
| CCCCCCCCCCC(O)C1C=CC2C(=O)NC(=O)C2N1Nc1ccc(Cl)cc1Cl (stereo not given) | 0.997 | 0.186 | 0.459 | 0.331 | -0.184 | -0.942 | -0.863 | -1.14 | 0.117 | -0.836 (inactive) |
| C=CC[C@]1(C(=O)N2CCOCC2)N=C(c2ccc(OCCCO)cc2)O[C@H]1c1ccccc1N=[N+]=[N-] | 2.08 | 1.26 | 0.804 | 0.979 | 1.14 | 0.287 | -0.0671 | -0.0598 | 1.37 | -10.7 (active) |
| COCCCNC(=O)[C@@]1(CCS(=O)(=O)c2ccccc2)N=C(c2ccc(OCCCO)cc2)O[C@H]1c1ccccc1N=[N+]=[N-] | 0.328 | 1.25 | -0.0191 | 1.02 | 1.3 | 0.786 | -0.341 | 1.27 | 1.01 | -8.3 (active) |
| CCCCCCc1nc(-c2ccc(-c3ccc(Cl)c(Cl)c3)o2)c(C)c2c1[Si](C(C)C)(C(C)C)OC2 | -0.0923 | -0.634 | -0.0899 | -0.086 | -0.0705 | -0.773 | -0.838 | 0.268 | -0.328 | -2.67 (inactive) |
| Cc1ccc(S[C@]2(C(=O)NCC(C)C)CC(=O)N(Cc3cc(C(F)(F)F)cc(C(F)(F)F)c3)[C@@H]2c2ccc(CO)cc2)cc1 | 0.63 | -0.8 | -0.261 | -0.529 | -0.0643 | -0.205 | -0.587 | -0.866 | -0.262 | 0.111 (inactive) |
| COC(=O)[C@@]1(CCC(=O)OC(C)(C)C)N=C(c2ccc(OCCCO)cc2)O[C@H]1c1ccccc1 | 0.467 | 0.896 | 0.517 | 0.554 | 0.693 | 0.989 | -0.4 | -0.85 | 0.492 | -5.22 (inactive) |
| COC(=O)C(CC#Cc1ccc2c(c1)[C@]1(C(=O)N2)[C@H](c2ccc(O)cc2)N2[C@H](c3ccccc3)[C@H](c3ccccc3)OC(=O)[C@H]2[C@@H]1C(=O)N1CCN(c2ncccn2)CC1)C(=O)OC | 3.29 | 1.23 | 0.809 | 0.975 | 0.771 | 0.208 | -0.35 | 0.162 | 1.2 | -0.078 (inactive) |
| O=C1NC(=O)C2C1C=CC(C(O)c1ccc(I)cc1)N2Nc1ccc(Cl)cc1Cl (stereo not given) | 0.258 | 1.03 | 0.741 | 0.978 | 0.73 | -0.451 | 0.535 | -0.199 | 0.661 | -1.33 (inactive) |

Reference: PubChem BioAssay
